The panel holds about 83,000 compounds, 20% with a hit somewhere; the sample as a whole holds those more often.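 The endpoint reported here, percent growth, reads 100 for growth as untreated, 0 for no net growth and -100 for all cells dead.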 Activity calls are given as the source filed them. The calls were made as follows: active = growth percent below 10; inactive = the rest.

Consider 40 compounds from PubChem BioAssay (NCI).

This assay has as its system HL-60(TB) leukemia. In words: NCI-60 one-dose screen, 48 h (100 = growth as untreated, 0 = no growth, -100 = all killed). The settings on record: 10 µM unless noted.
In the case of `O=C1CC(c2nc3ccccc3s2)CN1C1CCCCC1` (stereo not given), the growth was 91.3% (inactive).

`CCOC(=O)c1cc2c(n(C)c1=O)-c1cnn(-c3ccc(OC)cc3)c1CC2`: the growth was 113% (inactive).

As for `COc1ccc2c(c1)CC[C@@H]1[C@@H]2CC[C@]2(C)c3c(cc(C#N)c4c3sc3ccccc34)C[C@@H]12`, the growth is 91.7% (inactive).

For the compound `CC/C(=N/NC(N)=O)c1ccccc1`, the growth is 101% (inactive).

As to `CN(CCc1ccccc1)C(=S)N(C(=O)c1ccc([N+](=O)[O-])cc1)c1ccc(Cl)cc1`, the growth was 45% (inactive).

Consider `CCN1C(=O)c2ccc3c4c(ccc(c24)C1=O)C(=O)N(CCCNCc1ccccc1OC)C3=O`, for which the growth was -52.6% (active).

Regarding `Cc1[nH]c(/C=C/C(=O)c2ccc(C(F)(F)F)c(F)c2)c(C)c1C(=O)NCC(C)C`, the growth is 98.5% (inactive).

For the compound `CN1CCN=C1c1ccc(NC(=O)c2ccc(C(=O)Nc3ccc(C4=NCCN4C)cc3)cc2)cc1`, the growth was 91.2% (inactive).

For the compound `CC(C)(C)c1ccc(OCCCCCCN2CCNCC2)cc1`, the growth is 15.2% (inactive).

In the case of `CC(C)(C)CC(N)=O`, the growth was 120% (inactive).

`COc1cccc(NC(=O)c2sc3nc4c(cc3c2N)CN(Cc2ccccc2)CC4)c1`: the growth was 50.1% (inactive).

As to `CCOC(=O)Cc1csc2nc(-c3ccccc3)nn12`, the growth was 53% (inactive).

For `O=C(/C=C/c1ccc(Cl)cc1)c1ccc(Nc2nc(NCCO)nc(N3CCOCC3)n2)cc1`, the growth was 99% (inactive).

With `CC/C(=C\c1ccc(N(C)C)cc1)c1nc2ccccc2c(=O)[nH]1`, the growth is 179% (inactive).

Take `C=CC(=O)N1CN(C(=O)C=C)CN(C(=O)C=C)C1`: the growth is 25.3% (inactive).

Take `COc1ccc(/C(C#N)=C/c2cccc(OC)c2OC)cc1`: the growth was 76.7% (inactive).

As for `COc1cc(-c2nn(-c3cccc(NC(=O)Nc4ccc(Cl)c(C(F)(F)F)c4)c3)cc2-c2ccncc2)ccc1Cl`, the growth is -19.8% (active).

With `NC(CCC(=O)NC(CS)C(=O)NCC(=O)O)C(=O)O` (stereo not given), the growth was 73.1% (inactive).

Take `C=CCOC(=O)Nc1cccn([C@H](Cc2ccccc2)C(=O)NCCC(C)C)c1=O`: the growth is 95.1% (inactive).

For `O=C(c1ccccc1)N(CCCCl)C(=O)N(CCCCl)C(=O)c1ccccc1`, the growth is 94% (inactive).

As to `COc1ccc(C(=O)/C=C/c2cc(-c3ccc(OC)c(OC)c3)n[nH]2)cc1OC`, the growth is -25.4% (active).

`COc1ccc(/C=C/C(=O)c2cc3c(N)c(C(=O)Nc4ccccc4)sc3nc2C)cc1`: the growth was 2.92% (active).

For the compound `COc1ccc(C(C)=O)cc1N1C(=O)C2C(C1=O)C1(c3ccccc3)C(=O)C2(c2ccccc2)C(c2ccc(C)cc2)=C1c1ccc(C)cc1` (stereo not given), the growth is 17.1% (inactive).

Turning to `NS(=O)(=O)c1ccc(N=Nc2c(O)n(Cc3ccccc3)c3ccc(Cl)cc23)cc1`, the growth was 95% (inactive).

Consider `CC[C@H](CC[C@@H](C)[C@H]1CC[C@H]2[C@@H]3/C(=C/c4cccnc4)C(=O)C4=CC(=O)CC[C@]4(C)[C@H]3CC[C@]12C)C(C)C`, for which the growth was 64.6% (inactive).

Consider `CCOC(=O)c1c(C)nc(C)c(C(=O)OCC)c1-c1cccnc1`, for which the growth is 61.1% (inactive).

For the compound `O=C(Nc1ccc2ncsc2c1)c1csc(Nc2ccc3[nH]ncc3c2)n1`, the growth is 9.68% (active).

As for `CCCN=C1NC(=O)/C(=C/c2nc(-c3ccc(OC)cc3)n3ccccc23)S1`, the growth was 79.8% (inactive).

As for `O=C(CCNNC(=O)c1ccncc1)NCc1ccccc1`, the growth was 70.1% (inactive).

In the case of `O=C(COc1ccc(Cl)cc1)N1CCN(Cc2ccc3c(c2)OCO3)CC1`, the growth is 109% (inactive).

In the case of `COc1cc(NC(=O)c2cncnc2Nc2ccc3c(ccn3Cc3ccccn3)c2)cc(OC)c1`, the growth was 4.49% (active).

Regarding `CC(C)CCNCC(C)(C)O`, the growth is 99.3% (inactive).

As to `CC(Br)C(O)c1cc2c(cc1Br)OCO2` (stereo not given), the growth is 105% (inactive).

As to `Cc1cc(C)c(C=O)c(C)c1`, the growth was 84.1% (inactive).

On to `Cc1nc(Nc2ccc(NC(=S)Nc3ccccc3)cc2)c2ccccc2n1`, for which the growth was 86.4% (inactive).

In the case of `CCn1cc(-c2ccnc(NCCNS(=O)(=O)c3cccc4ccccc34)c2)c(-c2cccc(O)c2)n1`, the growth was 103% (inactive).

`COc1ccc([C@@H]2[C@@H](Cl)C(=O)N2c2cc(OC)c(OC)c(OC)c2)cc1C`: the growth was -30.3% (active).

As for `O=c1[nH]c2ccc(Cl)cc2c2ccccc12`, the growth is 130% (inactive).

On to `Cc1ccc(S(=O)(=O)c2nc(-c3ccccc3)oc2SCC(N)=O)cc1`, for which the growth is 65.3% (inactive).

For `CCN(CC)CCC(C(=O)O)(c1ccccc1)c1ccccc1`, the growth is 93.5% (inactive).
